The values that follow come from PubChem BioAssay.

Assay [1] can be described thus: viability loss in pontine glioma line – cell-based, SU-DIPG-XIII, MIPE4.0, CellTiter-Glo, qHTS, dose response (AID 1347061; cut-off not given, nearly all actives have AC50 up to about 37 µM;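 note: cells exposed to compound for 48 hours before readout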). The conditions noted are these: CellTiter-Glo ATP luminescence.
Assay [2] in a line: viability loss in pontine glioma line – cell-based, JHH-DIPG-1, MIPE4.0, CellTiter-Glo, qHTS, dose response (AID 1347062; cut-off not given, nearly all actives have AC50 up to about 27 µM). Particulars: JHH-DIPG-1 viability, CellTiter-Glo ATP luminescence.
A short description of assay [3]: viability loss in pontine glioma line – cell-based, SU-DIPG-IV, MIPE4.0, CellTiter-Glo, qHTS, dose response (AID 1347063; cut-off not given, nearly all actives have AC50 up to about 30 µM;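 note: compound exposure lasted 48 hours before the viability readout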). Particulars: CellTiter-Glo ATP luminescence.
Assay [4] can be described thus: growth inhibition of DIPG cells – cell-based, MIPE4.0 library, CellTiter-Glo luminescence, qHTS (AID 1347066; cut-off not given, nearly all actives have AC50 up to about 30 µM;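 note: cells exposed to compound for 48 hours before readout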). Particulars: SU-DIPG-VI viability, CellTiter-Glo ATP luminescence.
A short description of assay [5]: viability loss with induced miR-34 in A549 – imaging, A549 dox-inducible miR-34, nuclei and caspase counts, primary screen (AID 1347080;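 active = compounds whose cell count with miR-34 switched on is under 0.7 times the count with it off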). The conditions noted are these: A549 miR-34 inducible, Hoechst nuclei count, 48 h.
Assay [6] can be described thus: MELAS cybrid and Rieske KO viability enhancers – cell-based, MELAS cybrids, Rieske KO mouse fibroblasts, CellTiter-Glo, primary screen (AID 1508586;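 active = mean z-score across replicates of 1.96 or higher in either the MELAS or the Rieske mutant cell line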;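 note: z relative to plate mean and SD of compound and empty wells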). The conditions noted are these: low glucose.
A short description of assay [7]: viability loss in pontine glioma line – cell-based, SU-DIPG-XIII, MIPE5.0, CellTiter-Glo, qHTS, dose response (AID 1347064; cut-off not given, nearly all actives have AC50 up to about 23 µM). Particulars: CellTiter-Glo ATP luminescence.
Assay [8] can be described thus: JHH-DIPG-1 glioma cell viability, MIPE5.0 library, CellTiter-Glo luminescence, qHTS (AID 1347067; cut-off not given, nearly all actives have AC50 up to about 26 µM;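 note: cells exposed to compound for 48 hours before readout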). Particulars: JHH-DIPG-1 glioma viability, CellTiter-Glo ATP luminescence.
The nature of assay [9]: growth inhibition of DIPG cells – cell-based, MIPE5.0 library, qHTS (AID 1347068; cut-off not given, nearly all actives have IC50 up to about 30 µM). Particulars: SU-DIPG-XXV viability.
A short description of assay [10]: compounds altering HSF1 focus formation in cells – imaging, Selleck Cancer Library (AID 1347162; in the data active = plate-normalised HSF1 focus index below about 0.46). Particulars: human cells, HSF1 nuclear foci imaging, at 10 µM; SSMD: measured here: HSF1 foci SSMD mean; cell count: measured here: cell number; plate-normalised HSF1 focus index: stronger effect = lower value.
Assay [11] is described as follows: viability loss in pontine glioma line – cell-based, SU-DIPG-XXV, MIPE5.0, CellTiter-Glo, qHTS, dose response (AID 1347065; cut-off not given, nearly all actives have AC50 up to about 26 µM;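 note: cells exposed to compound for 48 hours before ATP readout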). Particulars: CellTiter-Glo ATP luminescence.
Assay [12] is described as follows: growth inhibition, single agent or in combination, cell-based, chromothripsis tumors, cisplatin or BGB combos (AID 1671449).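 Note: cells exposed for 96 hours; 0% = vehicle DMSO and 100% = killing by high DMSO.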 Particulars: LFS_MB_P medulloblastoma cells.
A short description of assay [13]: growth inhibition, single agent and combos, cell-based, chromothripsis tumors, cisplatin or BGB combos (AID 1671450).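 Note: cells exposed to compound for four days; 0% = vehicle DMSO and 100% = cell killing by high DMSO.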 Particulars: HDN33 neuroblastoma cells, stronger effect = higher value.
Assay [14] is described as follows: growth inhibition, single agents and combos, ICB984, cell-based, cisplatin or BGB combos, synergistic combos for chromothripsis tumors (AID 1671451; call rule not given here;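 note: cells exposed for 96 hours before readout; 0% = vehicle DMSO and 100% = killing by high DMSO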). Particulars: ICB984 medulloblastoma cells, drug combinations, stronger effect = higher value.
A short description of assay [15]: growth inhibition, single agents and combos, HTB85, cell-based, BGB or cisplatin IC20 combos, synergistic combos for chromothripsis tumors (AID 1671453).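 Note: cells exposed for 96 hours before readout; 0% = vehicle DMSO and 100% = high DMSO killing control.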 The conditions noted are these: HTB85 osteosarcoma cells, drug combinations, stronger effect = higher value.
Assay [16] is described as follows: growth inhibition, MDA-MB-436, cell-based, BGB or cisplatin combos, synergistic combos for chromothripsis tumors (AID 1671458; call rule not given here;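 note: cells exposed for 96 hours; 0% = vehicle DMSO and 100% = killing by high DMSO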). Particulars: MDA-MB-436 breast carcinoma growth inhibition, drug combinations, stronger effect = higher value.
Assay [17] in a line: BT084 cell growth, single and combined drugs, ICGC_MB145, cisplatin and BGB IC40 combos (AID 1671461).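 Note: cells exposed to drugs for 96 hours; 0% = vehicle DMSO and 100% = high DMSO full killing control.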 Particulars: BT084 medulloblastoma cells, drug combinations, stronger effect = higher value.
A short description of assay [18]: RCMB18 cell growth, single agent and combined, cisplatin and BGB IC40 combos (AID 1671462).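 Note: cells exposed to compound for four days.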 Particulars: RCMB18 medulloblastoma cells, stronger effect = higher value.
The nature of assay [19]: CRL1545 cell growth, single agent and combined, cisplatin and BGB IC20 combos (AID 1671464).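 Note: cells exposed to compound for 96 hours before readout; 0% = vehicle DMSO and 100% = high DMSO killing control.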 The conditions noted are these: CRL1545 osteosarcoma cells, stronger effect = higher value.
Where [20] appears, read: measured here: with BGB IC20 combination, at 0.5 µM.
Where [21] appears, read: measured here: with cisplatin IC20 combination, at 0.5 µM.

Each structure is given as a SMILES string. Several values for one entry are separate records, joined by “and”; a condition that tells them apart may be missing. Equal values may be shown once. Inconclusive results are not listed. The source holds several records for some structures; these can differ, active in one and inactive in another. Activity calls are given as the source filed them. Cut-off read from the data, not from the text of the source, unless noted: active = inhibition above about 80%; inactive = the rest.

`C[N+]1(C)[C@@H]2CC(OC(=O)C(O)(c3cccs3)c3cccs3)C[C@H]1[C@@H]1O[C@@H]12` (stereo not given in full): the compound was called inactive in assay [1], in assay [2], in assay [3] and in assay [4]. Also, the fold change in assay [5] (stronger effect = lower value, cell number ratio, induced over uninduced) is 0.899 (inactive); in assay [5] (measured here: relative caspase fold change +Dox/-Dox), 1.32. Also, the cell count in assay [5] (measured here: total cells with miR-34 induction, stronger effect = lower value) is 10300; in [5] (measured here: total cells without miR-34 induction), 11500. In addition, the z-score in [6] (MELAS cybrid survival, CellTiter-Glo 48 h, stronger effect = higher value) is -0.0486 (inactive); in assay [6] (Rieske KO mouse fibroblast survival, CellTiter-Glo 72 h) it was -0.119.

As for `COc1cc(Oc2ccnc3cc(OC)c(OC)cc23)ccc1NC(=O)NC(C)c1nccs1` (stereo not given), the outcome in assay [1], in assay [2], in assay [7], in assay [4], in assay [8] and in assay [9] was inactive. In [10], this compound registered an SSMD of 1.89. The compound further yielded a cell count in assay [10] of 6450. For the same compound, the plate-normalised HSF1 focus index in assay [10] is 1.1 (inactive).

In the case of `CCOC(=O)N[C@@H]1CC[C@@H]2[C@@H](C1)C[C@H]1C(=O)O[C@H](C)[C@H]1[C@H]2/C=C/c1ccc(-c2cccc(F)c2)cn1`, the compound was classed as inactive in [1], in assay [2], in assay [7], in [4], in assay [8] and in assay [9].

Regarding `Cc1c(-c2cccc3c(CCCOc4cccc5ccccc45)c(C(=O)O)n(Cc4cccnc4)c23)c(COc2ccc(N3CCN([S+](=O)([O-])N(C)C)CC3)cc2)nn1C`, the compound was called inactive in assay [1] and in assay [2]. Moreover, the half-maximal activity concentration (AC50) in assay [4] is 23.5 µM (active).

As to `Cc1cnc(CNC(=O)c2c(=O)c3ccc(N4CCCN(C)CC4)nc3n3c2sc2ccccc23)cn1`, the call in [1], in assay [2], in assay [7], in assay [11], in [4] and in [9] was inactive. Further, the inhibition in assay [12] (at 0.5 µM, stronger effect = higher value) is -32.6% (inactive) and -19.8% (inactive); in [12] (measured here: combination with BGB IC20, at 0.005 µM) it was -4.81% and -24.5%; in [12] (measured here: combination with BGB IC40, at 0.005 µM) it was -1.91% and -28.2%; in assay [12] (measured here: combination with BGB IC40, at 0.05 µM) it was 0.537% and -10.1%; in assay [12] (measured here: combination with cisplatin, at 0.5 µM, stronger effect = higher value), -27% and -20.6%; in assay [12] (measured here: combination with cisplatin, at 5 µM, stronger effect = higher value), 126% and 65.2%. Moreover, the inhibition in [13] (BGB combo, at 5 µM) is 99.9% and 61.4%; in assay [13] (at 0.5 µM) it was 53.7% (inactive) and 26.5% (inactive); in [13] (cisplatin combo, at 5 µM), 99.9% and 78%; in assay [13] (setting [20]), 51.6% and 27.6%; in assay [13] (setting [21]), 44.8% and 18.7%; in [13] (single agent, at 5 µM) it was 99.9% and 80.2%. The inhibition in assay [14] (BGB IC20 combo, at 0.005 µM) was 94.7% and -37.9%; in assay [14] (BGB IC40 combo, at 0.005 µM) it was 92.8% and -33.4%; in [14] (BGB IC40 combo, at 0.05 µM), 102%; in assay [14] (at 0.5 µM), -35% (inactive) and -18.1% (inactive); in assay [14] (cisplatin combo, at 0.05 µM) it was 102%; in assay [14] (cisplatin combo, at 0.5 µM), -48.5% and -27.9%. For the same compound, the inhibition in [14] (cisplatin combo, at 5 µM) was -21.1% and -37.3%; in [14] (measured here: 5 uM single agent, at 5 µM), -8.37% and -11.6%; in assay [15] (at 0.5 µM), 6.45% (inactive) and -21.5% (inactive); in assay [15] (measured here: with BGB IC20, at 0.5 µM), 2.27% and -44.5%; in assay [15] (measured here: with BGB IC20, at 5 µM) it was 100% and 39.1%; in [15] (measured here: with cisplatin IC20, at 0.5 µM), -0.545% and -23%. In addition, the inhibition in assay [15] (measured here: with cisplatin IC20, at 5 µM) is 99.9% and 26.3%; in [15] (single agent, at 5 µM), 100% and 41.7%; in assay [16] (at 0.5 µM), 29.4% (inactive) and 4.69% (inactive); in [16] (measured here: BGB combination, at 0.5 µM), 10.6% and -16.3%; in assay [16] (measured here: BGB combination, at 5 µM), 103% and -17.9%; in [16] (measured here: cisplatin combination, at 0.5 µM), 20.7% and -11.9%. Moreover, the inhibition in assay [16] (measured here: cisplatin combination, at 5 µM) is 102% and 14.1%; in [17] (at 0.5 µM) it was -18.1% (inactive) and -56.2% (inactive); in [17] (cisplatin combination, at 0.5 µM) it was 18.1% and -29.3%; in [17] (cisplatin combination, at 5 µM), 108% and 82.2%; in [17] (measured here: BGB IC40 combination 0.05 uM, at 0.05 µM) it was 77.5% and -15.1%; in [17] (single agent, at 5 µM), 106% and -74.4%. For the same compound, the inhibition in assay [18] (at 0.5 µM) is 85.6% (active) and -19.4% (inactive); in [18] (cisplatin combo, at 5 µM), 101% and 100%; in assay [18] (measured here: BGB IC40 combination, at 0.05 µM) it was -21.6% and -12.2%; in assay [18] (measured here: combination with cisplatin, at 0.5 µM) it was 95.7% and -7.59%; in assay [18] (single agent, at 5 µM), 101%; in [19] (at 0.5 µM), 38.3% (inactive) and -17.2% (inactive). Further, the inhibition in assay [19] (setting [20]) is 36.7% and -12.7%; in assay [19] (setting [21]), 39% and -19.4%; in [19] (single agent, at 0.05 µM) it was 2.42% and -7.19%; in assay [19] (single agent, at 5 µM) it was 99.9%.
